Experimental findings from PubChem BioAssay (NCI) are described below.

Compounds without any hit were thinned out: in the full panel of roughly 83,000, 20% have a hit.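 Negative percent growth values reflect cell death: -40 means 40% of the cells present at the start died, and -100 means all died.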 Activity calls are given as the source filed them. The calls were made as follows: active = growth percent below 10; inactive = the rest.

For the experiment, the system named is COLO 205 colon. Put plainly: NCI-60 one-dose screen, 48 h (100 = growth as untreated, 0 = no growth, -100 = all killed). The settings on record: 10 µM unless noted.
Consider `CCOc1ccc(NC(=O)CSc2oc(-c3ccccc3)nc2S(=O)(=O)c2ccc(C)cc2)cc1`, for which the growth is 81.8% (inactive).

On to `O=C(/C=C/c1cccc(Cl)c1)c1ccc(Nc2nc(Nc3ccc(F)cc3)nc(Nc3ccc(Cl)cc3)n2)cc1`, for which the growth is 108% (inactive).

In the case of `Cn1c(I)c(C#CCO[Si](C)(C)C(C)(C)C)c(=O)[nH]c1=O`, the growth was 82.7% (inactive).

`CC(=O)Oc1ccc(C)cc1C`: the growth was 125% (inactive).

On to `COc1cc(C2CC(c3ccc(Nc4nc(Nc5ccc(Cl)cc5)nc(Nc5ccc(Cl)cc5)n4)cc3)=NN2C(C)=O)cc(OC)c1OC` (centres undefined), for which the growth was 97.9% (inactive).

Regarding `c1cnc2c(-c3nc4ccc5[nH]ncc5c4c4c3CCCC4)c[nH]c2c1`, the growth was 26.7% (inactive).

As for `COc1ccc(/C=C/C(=O)c2cc3c(N)c(C(=O)Nc4cccc5ccccc45)sc3nc2C)cc1`, the growth was 103% (inactive).

For `O=C1/C(=C/c2ccc([N+](=O)[O-])cc2)COc2ccc(O)cc21`, the growth is 92.9% (inactive).

On to `CCOCCNC1=C(Cl)C(=O)c2ccccc2C1=O`, for which the growth is 130% (inactive).

For the compound `CCN(CC)c1ccc(\C=N/N=C(N)/C(N)=N\N=C/c2ccc(N(CC)CC)cc2)cc1`, the growth was 106% (inactive).

`CSc1nc2ccccc2cc1/C=C1/C=C(c2ccccc2)NC1=O`: the growth is 93.8% (inactive).

`Cn1cc(-c2ccc3nc(-c4ccc(CC(=O)ONc5cc(C(C)(C)C)on5)cc4)cnc3c2)cn1`: the growth is 51.3% (inactive).

Regarding `Nc1ncnc2c1C(c1ccccc1)c1ccc3ccccc3c1O2` (centres undefined), the growth is 92.8% (inactive).

As to `N#Cc1nc(-c2ccc(F)cc2)oc1S(=O)(=O)N1CCOCC1`, the growth was -36.4% (active).
